This is part of a sample that, as a whole, favours compounds with a hit. Of some 79,000 tested, about 15% had one in any assay. The source made the active and inactive calls. Cut-off read from the data, not from the text of the source: active = growth inhibition above about 70%; inactive = the rest.
What was measured:
[1] = NCI Yeast Anticancer Drug Screen. Data for the rad52 strain (AID 147);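 note: 0% = growth of vehicle-treated control cultures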; details: S. cerevisiae rad52 mutant growth inhibition, hits give high values
Summary of the method: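 Growth of repair-deficient yeast cells was compared between compound-treated and vehicle-treated cultures to give percent inhibition.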

[2] = NCI Yeast Anticancer Drug Screen. Data for the wt1 strain (AID 149);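 note: 0% = growth of vehicle-treated wt1 cultures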; details: S. cerevisiae wt1 strain (SPY 50644) growth inhibition, hits give high values
Summary of the method: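 Growth inhibition read against vehicle controls after compound exposure of the wt1 yeast strain.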

[3] = NCI Yeast Anticancer Drug Screen. Data for the rad50EPP+ strain (AID 151);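 note: 0% = growth of vehicle-treated control cultures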; details: S. cerevisiae rad50 mutant strain, hits give high values
Summary of the method: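 Measured: growth inhibition of rad50EPP+ yeast. Reference: vehicle-treated controls. Screen uses strains with defined genetic alterations in DNA damage repair or cell cycle control.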

[4] = NCI Yeast Anticancer Drug Screen. Data for the mgt1 strain (AID 153); details: S. cerevisiae mgt1 mutant growth inhibition, hits give high values
Summary of the method: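 Compounds were applied to mgt1 mutant yeast, and growth was then compared against vehicle-treated control cultures to give percent inhibition.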

[5] = NCI Yeast Anticancer Drug Screen. Data for the rad50 strain (AID 155);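 note: 0% = growth of vehicle-only cultures of the same strain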; details: S. cerevisiae rad50 strain growth inhibition, hits give high values
Summary of the method: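 Readout: growth inhibition relative to vehicle-treated cultures. Compound exposure was carried out in a genetically defined yeast strain deficient in DNA damage repair.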

[6] = NCI Yeast Anticancer Drug Screen. Data for the mec2-1 strain (AID 157); details: S. cerevisiae mec2-1 strain, hits give high values
Summary of the method: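 Compounds were applied to mec2-1 yeast cells. Their growth was then compared with that of vehicle-treated cultures to give growth inhibition.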

[7] = NCI Yeast Anticancer Drug Screen. Data for the rad14 strain (AID 159);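 note: 0% = growth of vehicle-treated control cultures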; details: S. cerevisiae rad14 strain growth inhibition, hits give high values
Summary of the method: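 Growth inhibition vs vehicle controls; genetically altered yeast strain (DNA damage repair defect) treated with test compounds.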

[8] = NCI Yeast Anticancer Drug Screen. Data for the sgs1 mgt1 strain (AID 161);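 note: 0% = growth of cultures given vehicle only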; details: S. cerevisiae sgs1 mgt1 strain, hits give high values
Summary of the method: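 Percent growth inhibition was derived by comparing compound-exposed mutant yeast with vehicle-exposed cultures. The strain carries alterations in DNA damage repair.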

[9] = NCI Yeast Anticancer Drug Screen. Data for the CLN2oe strain (AID 163);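 note: 0% = growth of vehicle-only control cultures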; details: S. cerevisiae CLN2oe strain, hits give high values
Summary of the method: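 Cells of an engineered yeast line with disturbed cell-cycle regulation are treated with compound. Inhibition of growth is then calculated relative to the vehicle-treated reference.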

[10] = NCI Yeast Anticancer Drug Screen. Data for the cln2 rad14 strain (AID 165);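 note: 0% = growth equal to vehicle treated cultures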; details: S. cerevisiae cln2 rad14 strain, hits give high values
Summary of the method: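 Strain: cln2 rad14 yeast, altered in cell cycle control and DNA damage repair. Read-out: growth inhibition vs vehicle.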

[11] = NCI Yeast Anticancer Drug Screen. Data for the bub3 strain (AID 167); details: S. cerevisiae bub3 mutant strain, hits give high values
Summary of the method: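 Readout: yeast growth inhibition, expressed relative to vehicle-only wells. The test organism is a mutant strain from a panel with lesions in DNA repair or checkpoint genes.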

[12] = NCI Yeast Anticancer Drug Screen. Data for the wt2 strain (AID 169);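 note: 0% = growth of vehicle-treated yeast cultures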; details: S. cerevisiae wt2 strain growth inhibition, hits give high values
Summary of the method: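 Growth of compound-treated yeast is measured and expressed as inhibition relative to vehicle-only controls.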

[13] = NCI Yeast Anticancer Drug Screen. Data for the mlh1 strain (AID 171);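 note: 0% = growth of vehicle-treated control cultures of the same strain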; details: S. cerevisiae mlh1 strain growth inhibition, hits give high values
Summary of the method: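 Test agents were incubated with yeast bearing a defined DNA damage repair or cell cycle control alteration; values are growth inhibition normalised to vehicle-treated cultures.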

[14] = NCI Yeast Anticancer Drug Screen. Data for the sgs1 strain (AID 173);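 note: 0% = growth of vehicle-only control cultures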; details: S. cerevisiae sgs1 mutant, hits give high values
Summary of the method: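 Strain with an altered DNA repair or cell cycle pathway exposed to compound. Growth then measured. Value = inhibition versus vehicle control.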

[15] = NCI Yeast Anticancer Drug Screen. Data for the mlh1 rad18 strain (AID 175); details: S. cerevisiae mlh1 rad18 strain growth inhibition, hits give high values
Summary of the method: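 A repair-deficient yeast strain is exposed to test compound, and growth is scored relative to vehicle-treated controls.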

[16] = NCI Yeast Anticancer Drug Screen. Data for the rad18 strain (AID 177); details: S. cerevisiae rad18 mutant growth inhibition, hits give high values
Summary of the method: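 DNA-repair-defective yeast; compound treatment; growth inhibition scored against vehicle.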

[17] = at 5.0 µM (retest, dose inferred, filed as 0.5)
[18] = at 50.0 µM (retest, dose inferred, filed as 5.0)

Measured: growth inhibition

NC(N)=NS(=O)(=O)c1ccc(Nc2c3ccccc3nc3c(C(=O)NCCO)cccc23)cc1
inactive: [1]; at 1.2 µM 1% | [1]; at 3.7 µM 3% | [1]; at 11.0 µM 4% | [1]; at 33.0 µM 17% | [2]; at 1.2 µM 1% | [2]; at 3.7 µM 1% | [2]; at 11.0 µM 2% | [2]; at 33.0 µM -1% | [2]; at 100.0 µM 5% | [3]; at 1.2 µM -1% | [3]; at 3.7 µM -5% | [3]; at 11.0 µM -5% | [3]; at 33.0 µM 5% | [3]; at 100.0 µM 37% | [4]; at 1.2 µM -1% | [4]; at 3.7 µM -4% | [4]; at 11.0 µM -3% | [4]; at 33.0 µM 12% | [4]; at 100.0 µM 38% | [5]; at 1.2 µM 0% | [5]; at 3.7 µM 0% | [5]; [17] -11% | [5]; at 11.0 µM 3% | [5]; at 33.0 µM 16% | [5]; at 50.0 µM 69.4% | [6]; at 1.2 µM -3% | [6]; at 3.7 µM 0% | [6]; [17] -4% | [6]; at 11.0 µM -2% | [6]; at 33.0 µM 1% | [6]; [18] -2% | [6]; at 50.0 µM -21.9% | [6]; at 100.0 µM 33% | [7]; at 1.2 µM 0% | [7]; at 3.7 µM -1% | [7]; at 11.0 µM -2% | [7]; at 33.0 µM 2% | [7]; at 100.0 µM 17% | [8]; [17] 2% | [8]; [18] 20% | [8]; at 50.0 µM 20.4% | [9]; at 1.2 µM 2% | [9]; at 3.7 µM 0% | [9]; at 11.0 µM 4% | [9]; at 33.0 µM -6% | [9]; at 100.0 µM 11% | [10]; [17] 16% | [10]; [18] 17% | [10]; at 50.0 µM -5.1% | [11]; at 1.2 µM -4% | [11]; at 3.7 µM -1% | [11]; [17] -12% | [11]; at 11.0 µM -4% | [11]; at 33.0 µM -4% | [11]; [18] 33% | [11]; at 50.0 µM -1.35% | [11]; at 100.0 µM 7% | [12]; at 1.2 µM 0% | [12]; at 3.7 µM 0% | [12]; at 11.0 µM 1% | [12]; at 33.0 µM 0% | [12]; at 100.0 µM 20% | [13]; at 1.2 µM -2% | [13]; at 3.7 µM 0% | [13]; at 11.0 µM 1% | [13]; at 33.0 µM 1% | [13]; at 100.0 µM 48% | [14]; at 1.2 µM -1% | [14]; at 3.7 µM 0% | [14]; at 11.0 µM 0% | [14]; at 33.0 µM 5% | [14]; at 100.0 µM 43% | [15]; [17] -1% | [15]; [18] 40% | [15]; at 50.0 µM 46% | [16]; at 1.2 µM -1% | [16]; at 3.7 µM 0% | [16]; at 11.0 µM 9% | [16]; at 33.0 µM 7%
active: [1]; at 100.0 µM 82% | [5]; [18] 73% | [5]; at 100.0 µM 73% | [16]; at 100.0 µM 77%

O=C(COC(=O)c1ccccc1)c1ccc(Br)cc1
active: [1]; at 33.0 µM 99% | [1]; at 100.0 µM 98% | [2]; at 33.0 µM 99% | [2]; at 100.0 µM 97% | [3]; at 1.2 µM 75% | [3]; at 3.7 µM 93% | [3]; at 11.0 µM 99% | [3]; at 33.0 µM 99% | [3]; at 100.0 µM 97% | [4]; at 33.0 µM 99% | [4]; at 100.0 µM 98% | [5]; at 33.0 µM 98% | [5]; [18] 99% | [5]; at 50.0 µM 98.8% | [5]; at 100.0 µM 97% | [6]; at 33.0 µM 99% | [6]; [18] 99% | [6]; at 50.0 µM 99.3% | [6]; at 100.0 µM 99% | [7]; at 33.0 µM 99% | [7]; at 100.0 µM 98% | [8]; [18] 99% | [8]; at 50.0 µM 99.4% | [9]; at 33.0 µM 99% | [9]; at 100.0 µM 97% | [10]; [18] 99% | [10]; at 50.0 µM 98.8% | [11]; at 11.0 µM 100% | [11]; at 33.0 µM 99% | [11]; [18] 99% | [11]; at 50.0 µM 99.7% | [11]; at 100.0 µM 99% | [12]; at 11.0 µM 96% | [12]; at 33.0 µM 100% | [12]; at 100.0 µM 99% | [13]; at 33.0 µM 99% | [13]; at 100.0 µM 98% | [14]; at 11.0 µM 90% | [14]; at 33.0 µM 99% | [14]; at 100.0 µM 99% | [15]; [18] 99% | [15]; at 50.0 µM 99.2% | [16]; at 33.0 µM 99% | [16]; at 100.0 µM 98%
inactive: [1]; at 1.2 µM 14% | [1]; at 3.7 µM 20% | [1]; at 11.0 µM 45% | [2]; at 1.2 µM 2% | [2]; at 3.7 µM -4% | [2]; at 11.0 µM 8% | [4]; at 1.2 µM 5% | [4]; at 3.7 µM 13% | [4]; at 11.0 µM 22% | [5]; at 1.2 µM 17% | [5]; at 3.7 µM 23% | [5]; [17] 31% | [5]; at 11.0 µM 68% | [6]; at 1.2 µM 4% | [6]; at 3.7 µM 7% | [6]; [17] 67% | [6]; at 11.0 µM 17% | [7]; at 1.2 µM 16% | [7]; at 3.7 µM 18% | [7]; at 11.0 µM 30% | [8]; [17] 58% | [9]; at 1.2 µM 0% | [9]; at 3.7 µM 13% | [9]; at 11.0 µM 64% | [10]; [17] 12% | [11]; at 1.2 µM 49% | [11]; at 3.7 µM 65% | [11]; [17] 41% | [12]; at 1.2 µM 16% | [12]; at 3.7 µM 63% | [13]; at 1.2 µM 12% | [13]; at 3.7 µM 17% | [13]; at 11.0 µM 38% | [14]; at 1.2 µM -12% | [14]; at 3.7 µM 10% | [15]; [17] 34% | [16]; at 1.2 µM 15% | [16]; at 3.7 µM 17% | [16]; at 11.0 µM 37%

— PubChem BioAssay (NCI)
